Assay outcomes deposited in PubChem BioAssay by The Scripps Research Institute Molecular Screening Center.
Most compounds without a hit are left out; they make up all but 2.3% or so of the library.
M1 ag parental: M1 agonist counterscreen hit in parental CHO-K1 cells; 0.48% of 360,000 active; activation, % at 3 µM; Fluo-8 calcium fluorescence; scaled to maximal ATP response, vehicle zero; in the data active = activation above about 15%;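 also: untransfected CHO-K1 host cells lacking M1 receptor as counterscreen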
CHRM1 antagonist: blocks human M1 muscarinic receptor. P11229. CHO-K1 hM1, Fluo-8 calcium fluorescence, ACh EC80 antagonist. inhibition, % at 3 µM. 1.3% of 360,000 active;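 active = percent inhibition above its own plate's cutoff, namely the mean of that plate's compound wells plus 3 SD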;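 also: peak over basal fluorescence ratio during 140 s after agonist addition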
Target sequence (P11229 whole entry, looked up): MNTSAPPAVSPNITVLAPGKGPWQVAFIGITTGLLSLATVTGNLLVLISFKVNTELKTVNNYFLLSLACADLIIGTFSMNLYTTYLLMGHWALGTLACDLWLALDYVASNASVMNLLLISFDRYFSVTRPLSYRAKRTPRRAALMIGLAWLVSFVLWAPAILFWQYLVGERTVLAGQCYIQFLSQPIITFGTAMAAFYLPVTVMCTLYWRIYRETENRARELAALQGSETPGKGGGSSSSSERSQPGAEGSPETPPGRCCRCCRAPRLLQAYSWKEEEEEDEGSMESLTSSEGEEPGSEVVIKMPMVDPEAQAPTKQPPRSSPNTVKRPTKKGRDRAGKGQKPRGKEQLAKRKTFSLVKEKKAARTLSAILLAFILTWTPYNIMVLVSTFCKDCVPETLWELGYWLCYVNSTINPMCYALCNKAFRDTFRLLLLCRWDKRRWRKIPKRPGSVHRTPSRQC
CHO-K1 Ca antag: counter-screen for M1 antagonists: effect in parental CHO-K1 cells; AID 602250; inhibition, % at 3 µM; 0.6% of 360,000 active; ATP-induced calcium, Fluo-8 fluorescence;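 active = inhibition above a per-plate cutoff, the plate's mean sample inhibition plus 3 SD, cut at about 24% in these data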
M1 ag: human M1 muscarinic receptor agonism; 0.33% of 360,000 active; activation, % at 3 µM; P11229; CHO-K1 hM1, Fluo-8 calcium fluorescence, agonist mode; 0% DMSO, 100% acetylcholine EC100;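 active = activation above the run's mean compound activation plus 3 SD, cut at about 16% in these data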;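 also: peak over basal fluorescence ratio within a 140 s kinetic read after compound addition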
CHRM1 PAM: potentiates human M1 receptor response to acetylcholine; P11229; CHO-K1 hM1, Fluo-8 calcium fluorescence, ACh EC20; 0% = ACh EC20, 100% = maximal ACh; activation, % at 3 µM; 0.088% of 360,000 active; AID 588819; in the data active = activation above about 19%, passing the limit was not always enough
M1 PAM parental: counter-screen for M1 PAMs: effect in parental CHO-K1 cells | 0.02% of 360,000 active | activation, % at 3 µM | ATP EC20, Fluo-8 calcium fluorescence; 0% at ATP EC20, 100% at ATP max | AID 602247;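 active = activation above the run cutoff, the mean activation of all test compounds plus 3 SD, cut at about 40% in these data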;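 also: peak over basal fluorescence ratio in a 140 s read after ATP addition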
Numbers stand for hits; . = inactive; / = no result given.

SMILES	M1 ag parental	CHRM1 antagonist	CHO-K1 Ca antag	M1 ag	CHRM1 PAM	M1 PAM parental
COC(=O)C1=C(c2ccc(F)cc2F)C[C@@H]2CC[C@H]1N2C(=O)N1CCCCC1	.	.	.	.	.	.
O=C1NCN(c2ccccc2)C12CCN(C(c1ccccc1)c1nnnn1C1CCCC1)CC2 (stereo unspecified)	.	.	.	.	.	.
Nc1c(C(=O)NCCc2ccccc2)c2nc3ccccc3nc2n1CCN1CCOCC1	.	.	.	.	.	.
C[N+]1(C)[C@@H]2CC[C@H]1CC(OC(=O)C(CO)c1ccccc1)C2 (stereo partly specified)	.	99.3	.	.	.	.
O=c1[nH]c2ccccc2n1C1CCN(C(c2ccccc2OC(F)(F)F)c2nnnn2-c2ccc3c(c2)OCCO3)CC1 (stereo unspecified)	19.6	.	.	.	.	.
O=[N+]([O-])c1cccnc1N1CCCNCC1	.	47.6	.	.	.	.
CCN(CC)c1ccc(CNCCc2ccc(F)cc2)cc1	.	30.0	.	.	.	.
CC1CCCN(C(=O)CCl)C1 (stereo unspecified)	.	.	.	.	.	.
Cc1nc2ccc(Br)cc2c(=O)n1-c1ccc([N+](=O)[O-])c(C(F)(F)F)c1	.	35.7	.	.	.	.
CN1c2ccc([N+](=O)[O-])cc2CC2(C(=O)NC(=O)NC2=O)C1c1ccccc1 (stereo unspecified)	.	.	.	.	.	.
O=c1[nH]c2ccccc2n1C1CCN(C(c2cccs2)c2nnnn2-c2ccc3c(c2)OCCO3)CC1 (stereo unspecified)	.	.	.	.	.	41.9
O=[N+]([O-])c1ccc(N2CCCCCC2)c2nonc12	161.8	53.2	52.8	145.4	.	.
CCOC(=O)[C@]12Cc3cc(OC)ccc3[C@H]1N(C(C)C)C(=O)c1cc(OC)ccc12	.	/	.	/	/	.
COC(=O)C1=C(c2ccccc2OCc2ccccc2)C[C@@H]2CC[C@H]1N2C(=O)NC1CCN(Cc2ccccc2)CC1	.	.	.	.	.	.
CC(=O)O[C@@H]1/C=C/[C@](C)(O)C[C@@H](C)C/C=C/[C@H]2[C@@H]3O[C@]3(C)[C@@H](C)[C@H]3[C@H](Cc4ccccc4)NC(=O)[C@@]312	.	.	.	.	.	.
O=[N+]([O-])c1ccc(N2CCCNCC2)c2ncccc12	.	82.0	.	.	.	.
COC1=CC(=O)OC(/C=C/c2ccccc2)C1 (stereo unspecified)	.	.	45.6	.	.	.
Clc1ccc(CNC2CN3CCC2CC3)cc1 (stereo unspecified)	.	.	.	.	.	.
Nc1c(C(=O)NCCN2CCOCC2)c2nc3ccccc3nc2n1Cc1ccccc1	16	.	.	.	.	.
Cc1cccc(CN2CCCC(C(=O)c3ccc(C(F)(F)F)cc3)C2)n1 (stereo unspecified)	.	.	.	.	.	.
COc1cccc(C(c2nnnn2-c2ccc3c(c2)OCCO3)N2CCC(n3c(=O)[nH]c4ccccc43)CC2)c1OC (stereo unspecified)	.	.	.	20.4	.	.
C[C@]12C[C@H](O)[C@@H](O)CC1=CCC1C2CC[C@@]2(C)C1CC[C@@H]2O (stereo partly specified)	.	.	.	.	.	.
O=C(c1ccc(C(F)(F)F)cc1)C1CCCN(C2CCSCC2)C1 (stereo unspecified)	.	57.5	.	.	.	.
CC1CCN(C(=O)C(C)Cl)CC1 (stereo unspecified)	16.4	.	.	.	.	.
Cc1cc(Cl)ccc1C(=O)C1CCCN(C2CCSCC2)C1 (stereo unspecified)	.	83.8	.	.	.	.
SMILES	M1 ag parental	CHRM1 antagonist	CHO-K1 Ca antag	M1 ag	CHRM1 PAM	M1 PAM parental
O=c1[nH]c(O)c(C=Nc2ccc(Cl)c(C(F)(F)F)c2)c(=O)[nH]1	.	41	.	.	.	.
C[N+]1(C)C2CCC1CC(OC(=O)c1ccccc1)C2 (stereo unspecified)	.	.	.	.	.	.
O=C(NCC1=C(c2ccc3ccccc3c2)C[C@@H]2CC[C@H]1N2Cc1ccco1)c1ccc([N+](=O)[O-])cc1	.	43.2	.	.	.	.
C[N+]1(C)C2CCC1CC(OC(=O)C(CO)c1ccccc1)C2 (stereo unspecified)	.	100.5	.	.	.	.
c1ccc2c(c1)CN(Cc1ccc3c(c1)OCO3)Cc1cnnn1-2	.	.	27	.	.	.
CC1(C)C(=O)CCC2C1=CCC1C2CCC2(C)C(O)CCC12 (stereo unspecified)	.	.	.	.	.	.
O=C(NCC1=C(c2ccc3ccccc3c2)C[C@@H]2CC[C@H]1N2Cc1ccco1)c1ccncc1	.	.	.	.	.	.
O=[N+]([O-])c1ccc(N2CCNCC2)cc1N1CCCCC1	.	.	.	.	.	.
CC1C(=O)CC2(C(C)C)CC12 (stereo unspecified)	.	.	.	.	.	.
COc1ccc(-n2nnnc2C(c2ccnc3ccccc23)N2CCC(n3c(=O)[nH]c4ccccc43)CC2)cc1 (stereo unspecified)	.	.	.	.	.	.
CC(C)N1C(=O)NC(=O)C2(Cc3cc([N+](=O)[O-])ccc3N(C)C2c2ccccc2)C1=O (stereo unspecified)	25.3	.	.	.	.	.
Fc1ccccc1CNC1CN2CCC1CC2 (stereo unspecified)	.	45.4	.	.	.	.
Cc1nc2ccccc2c(=O)n1-c1cc([N+](=O)[O-])cc([N+](=O)[O-])c1	.	.	.	.	.	.
COc1ccc2c(c1O)C13CCN(C)C(C2)C1CCC(=O)C3 (stereo unspecified)	.	.	.	.	.	.
COc1ccc(Cl)cc1C(=O)C1CCCN(CCO)C1 (stereo unspecified)	.	.	.	.	.	.
CN1CCN(c2nc3ccccn3c(=O)c2C=C2C(=O)N(C)C(=O)N(C)C2=O)CC1	.	.	.	.	.	.
c1ccc(Nc2ccc3ccccc3c2)cc1	.	.	.	.	.	.
CCCCCc1nc2c(c(=O)c3ccccc3n2C)c(=O)n1C1CCCCCC1	21	.	.	.	.	.
C=CCC1(Nc2ccccc2)CC(C)N(C)CC1C (stereo unspecified)	.	96.5	.	.	.	.
O=c1cc(C(F)(F)F)c2cc3c4c(c2o1)CCCN4CCC3	88.8	67.2	59.2	120.1	.	.
CCCCCSc1cc(OC)c(CCN(C)C)cc1OC	.	49.2	.	.	.	.
